Assay outcomes: PubChem BioAssay, National Center for Advancing Translational Sciences (NCATS)
Chronic BCR inh – qHTS Assay to Find Inhibitors of Chronic Active B-Cell Receptor Signaling; ABC-DLBCL IkBa-CBG/CBR reporter, luminescence ratio, 4 h; Potency, µM (highest dose often 46.1 µM), hits mostly inhibitors; 340,000 tested, 0.05% active; AID 493014, 2011; active = well fitted inhibition curve with a large enough effect in the signal ratio, with a control signal flat, not every such curve was filed as active; inconclusive = small, poorly fitted or top-dose-only effect, or effect the other way, or a change in a side signal; the % refers to the signal ratio
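TMD8 human ABC-DLBCL cells with doxycycline-inducible IκBα–green luciferase fusion and unfused red luciferase, in 0.5% FBS medium; compounds up to 46 uM, 4 h at 37C. Green/red luminescence ratio, filter-overlap corrected, fitted to concentration-response curves.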
MBNL1-CUG inh – qHTS Assay for Inhibitors of MBNL1-poly(CUG) RNA binding; 280,000 tested, 0.036% active; AID 2675, 2010; TR-FRET MBNL1-His/biotin-(CUG)12 binding, 665/545 ratio; Muscleblind-like protein 1 (Homo sapiens), Q9NR56; Potency, µM (series often up to 57.5 µM), most hits filed as inhibitors; active = well fitted inhibition curve with a large enough effect in the signal ratio, with a control signal flat, not every such curve was filed as active; inconclusive = small, poorly fitted or top-dose-only effect, or effect the other way, or a change in a side signal; inactive = no such curve, though single readings can be large or run the other way; the % refers to the signal ratio
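Inhibition of protein-RNA binding appears as loss of TR-FRET between terbium anti-His antibody on MBNL1-His and streptavidin-XL665 on biotin-(CUG)12. Activity is normalized to buffer-only and uninhibited-complex controls.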
B2AR arrestin – qHTS assay of beta-arrestin-biased ligands of beta2-adrenergic receptor; AID 492947, 2010; beta-arrestin recruitment to beta2AR, cell-based reporter; 330,000 tested, 0.02% active; Potency, µM (top dose mostly 46.1 µM), actives largely listed as activators; note: nearly all actives have a fitted effect of over 65% in size
Target sequence (P07550 whole entry, looked up): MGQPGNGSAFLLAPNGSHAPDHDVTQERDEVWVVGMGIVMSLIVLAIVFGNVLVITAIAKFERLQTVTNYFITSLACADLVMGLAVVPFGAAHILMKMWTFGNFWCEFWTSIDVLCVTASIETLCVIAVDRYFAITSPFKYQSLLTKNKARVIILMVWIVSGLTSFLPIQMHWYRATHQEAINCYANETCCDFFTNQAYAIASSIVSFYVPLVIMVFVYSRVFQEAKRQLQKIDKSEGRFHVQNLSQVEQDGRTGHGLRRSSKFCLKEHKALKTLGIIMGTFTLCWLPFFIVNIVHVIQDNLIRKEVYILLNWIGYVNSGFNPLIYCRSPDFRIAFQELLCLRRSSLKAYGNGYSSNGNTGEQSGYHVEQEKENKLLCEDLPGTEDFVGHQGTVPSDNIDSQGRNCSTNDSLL
Tb PFK inh-1 – qHTS Assay to Find Inhibitors of T. brucei phosphofructokinase | T. brucei PFK, ADP-Glo luminescence | Potency, µM (doses to about 57.5 µM), most hits filed as inhibitors | ATP-dependent 6-phosphofructokinase (Trypanosoma brucei brucei), O15648 | 330,000 tested, 0.17% active; note: nearly all actives have a fitted effect of over 60% in size
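ADP-Glo luminescence quantified ADP after 45 min at room temperature, with 1.25 nM T. brucei PFK, 0.1 mM ATP and 0.5 mM fructose-6-phosphate in pH 8.0 TEA buffer. qHTS titrations up to 57 µM; curves classified by quality.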
TbPFK ATP – Tb PFK orthogonal confirmatory assay using ATP depletion (Kinase-Glo Plus) as an alternative measure of Tb PFK activity: Hit Validation; shares compounds with Tb PFK inh-1; Tb PFK enzyme, ATP depletion, Kinase-Glo Plus luminescence; Potency, µM (titrated, usually from 57.5 µM); 1,100 tested, 47% active; calls by dose curve; note: nearly all actives have a fitted effect of over 60% in size
Tb PFK inh-2 – Inhibitors of T. brucei phosphofructokinase: Hit Validation | Potency, µM (series often up to 57.5 µM), actives largely listed as inhibitors | 1,100 tested, 41% active | purified T. brucei PFK, ADP-Glo luminescence, 45 min | shares compounds with Tb PFK inh-1; note: nearly all actives have a fitted effect of over 60% in size
A number is an active result; i = inactive; ? = inconclusive; nt = no result shown. Shown are actives, neighbours in structure and some others; about 0.27% of the full set was active somewhere. Unless noted, calls come from the whole dose curve; as a rule, active = well fitted curve in the direction sought with a large enough effect; inconclusive = small, poorly fitted or top-dose-only effect, or another doubt; inactive = no such curve, though single readings can be large; an effect the other way counts as inactive or inconclusive.

SMILES | Chronic BCR inh | MBNL1-CUG inh | B2AR arrestin | Tb PFK inh-1 | TbPFK ATP | Tb PFK inh-2
O=C1CCC(C(=O)Nc2cccc(S(=O)(=O)Nc3ccccc3F)c2)=NN1 | i | nt | i | ? | 3.4µM | 9.5µM
CCOC(=O)C1CCCN(C(=O)Cn2cnc3c2c(=O)n(C)c(=O)n3C)C1 (stereo not given) | i | i | i | i | nt | nt
Cc1cc(C)c2c(=O)n(CC(=O)N3CCC(N4CCCCC4)CC3)sc2n1 | ? | i | i | 2.4µM | ? | 3µM
O=C(NCc1ccc(Cl)cc1)C(=O)NCC1OCCN1S(=O)(=O)c1cc(F)ccc1F (stereo not given) | i | ? | i | i | nt | nt
C[n+]1cccc2cccc([O-])c21 | i | ? | i | ? | ? | ?
O=[N+]([O-])c1ccc(Cl)cc1CN1CCCCCC1 | ? | ? | i | i | nt | nt
CCOC(=O)c1c(S(=O)(=O)N2CCC(C(=O)Nc3ccc(C)cc3C)CC2)c(C)n(C)c1C | i | nt | nt | nt | nt | nt
Cc1ccc(-c2cc(C(=O)Nc3nccs3)c3ccccc3n2)c(C)c1 | ? | i | i | i | nt | nt
Cc1ccc(-c2cc(C(=O)Nc3nccs3)c3ccccc3n2)o1 | ? | i | i | 30µM | 21µM | ?
O=Cc1ccccc1-n1cccn1 | i | nt | i | i | nt | nt
CC(c1cccs1)N(Cc1ccco1)C(=O)Nc1ccc(Cl)c(Cl)c1 (stereo not given) | i | i | i | ? | i | i
O=C(Cc1cccc2ccccc12)NN1C(=O)CSC1=S | i | i | i | i | nt | nt
Clc1ccc(C[n+]2cc(-c3ccccc3)n3c2CCC3)cc1Cl | i | i | i | ? | 6.7µM | 11µM
O=C(CCNc1cccc(C(F)(F)F)c1)c1ccco1 | ? | i | i | i | nt | nt
COc1ccc(Cl)cc1NC(=O)CN(C)C(=O)Cn1cnnn1 | i | nt | i | i | nt | nt
O=C(C1CC1)N1CCN(c2nc3c(F)cc(F)cc3s2)CC1 | i | nt | nt | nt | nt | nt
Cc1ccc(N2C(=O)N(CC(=O)C(C)(C)C)c3ccccc3S2(=O)=O)cc1C | i | nt | nt | nt | nt | nt
Oc1cc(-n2cccn2)c(O)cc1-n1cccn1 | ? | i | i | 19µM | ? | ?
O=C(NN1C(=O)CSC1=S)C(=O)NN1C(=O)CSC1=S | i | i | i | ? | ? | i
OCCN1CCN(C(=S)c2ccc(Cl)c(Cl)c2)CC1 | ? | i | i | 19µM | 5.4µM | 13µM
O=C(/C=C1\C(=O)Nc2ccccc21)/C=C1\C(=O)Nc2ccccc21 | ? | i | i | ? | 1.7µM | 4.8µM
O=C(Nc1ccc(S(=O)(=O)NC2=NCCCCC2)cc1)c1ccc(Cl)c([N+](=O)[O-])c1 | i | nt | i | ? | 13µM | ?
O=C(CCNc1ccc(F)c(Cl)c1)c1ccco1 | i | i | i | ? | 13µM | 21µM
Cc1csc(NC(=O)c2ccc(COc3ccccc3)o2)n1 | ? | i | i | i | nt | nt
O=C1Nc2ccccc2/C1=C\C(=O)c1ccccc1 | ? | i | i | i | nt | nt
SMILES | Chronic BCR inh | MBNL1-CUG inh | B2AR arrestin | Tb PFK inh-1 | TbPFK ATP | Tb PFK inh-2
COc1ccccc1NC(=O)c1cc2c(cc1Cl)N1CCCCCC1=NS2(=O)=O | i | nt | i | i | nt | nt
O=C(CCNc1ccc(Cl)c(C(F)(F)F)c1)c1ccco1 | i | i | i | ? | ? | ?
O=C(c1cc2cc([N+](=O)[O-])ccc2oc1=O)n1cccn1 | i | ? | i | ? | i | i
O=C(NCc1ccccn1)c1ccccc1Cl | i | i | i | i | nt | nt
CCN(c1ccccc1)S(=O)(=O)c1ccc(N2CCN(c3ccccc3O)CC2)nc1 | i | nt | i | i | nt | nt
Oc1ccc(C2C[C@H]3CC[C@@H]2C3)cc1O (stereo not given in full) | i | i | i | ? | 12µM | 13µM
c1ccc(Cn2cnc3ccccc32)cc1 | i | i | i | i | nt | nt
CC(=O)Cn1cnc2c(sc3nc(C)cc(C)c32)c1=O | i | i | i | i | nt | nt
